# Screen size: about 1,400 compounds; about 560 (40%) were called active. The set was probably picked from earlier hits. Some of the results follow. Values without a mark were called inactive.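 The calls were made as follows: active = mean inhibition over duplicate tests at 10 µM above 50%; inactive = the rest.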
# Test: ASC/caspase-1 reporter retest in S. cerevisiae at one dose, specificity check for NALP1 project (AID 488857)
# Details: S. cerevisiae ASC/Caspase-1, beta-galactosidase luminescence, 24 h; at 10 µM; hits give high values
row,SMILES,inhibition
1,Cn1c(N)c(C(=O)COC(=O)C2(c3ccc(Cl)cc3)CCCC2)c(=O)n(C)c1=O,26.6%
2,CC(C)(C)OC(=O)NCCCCCc1nnc(SCc2ccccc2)o1,71.4% (active)
3,CC(C)OC(=O)COc1ccc(-c2ccccc2)cc1,47.1%
4,N#Cc1ccc(-c2ccc(Cl)cc2)nc1SCC(=O)c1cccc(Cl)c1,25.2%
5,CC(=O)N1N=C(c2ccc3ccccc3c2)OC1(C)C,86.5% (active)
6,CSc1ccc(S(=O)(=O)NCc2ccc(C)cc2)cc1,56% (active)
7,C/C(=N\Nc1nc2c(s1)CCCC2)c1ccccc1,37.2%
8,CCCCN(C)C(=O)c1nc2ccccn2c1CNCCCn1ncc2ccccc21,33.2%
9,Cn1nc(-c2ccccc2)c(-c2nc(-c3ccc(Cl)cc3)no2)c1Cl,33.6%
10,CCCCNC(=O)Nc1cc(C)on1,27.1%
11,COC(=O)c1c(NC(=O)C2CCCO2)sc2c1CCC2 (configuration not stated),58% (active)
12,O=C(c1ccccc1-c1ccccc1)N1CCN(c2ccccn2)CC1,35.6%
13,O=C(Oc1cccc2cccnc12)c1ccc(N2C(=O)C3C4CCC(C4)C3C2=O)cc1 (configuration not stated),31.9%
14,Clc1ccc(OCCCNCc2ccccc2)c2ccccc12,53.2% (active)
15,COc1ccc(OCCCC(=O)NCCc2ccccc2)cc1,51.9% (active)
16,CC(=O)Nc1ccc(C(=O)CSc2nnc(Cc3ccccc3)o2)cc1,24.2%
17,CS(=O)(=O)n1nc(-c2ccc(Cl)cc2)nc1SCc1ccccc1,48%
18,CCn1ncc(C(=O)Nc2cccc(Cl)c2)c1C,54.3% (active)
19,CCOc1ccc(OCCSc2nc3ccccc3o2)cc1,44.1%
20,O=[N+]([O-])c1ccc(N2CCCCC2)cc1,39.5%
21,CC1CCN(CCOc2ccc(Cl)c(Cl)c2)CC1,56.5% (active)
22,Cc1nc(NC(=O)CCc2ccccc2)ccc1Br,63.3% (active)
23,CN(C)c1ccc(N2C(=O)CC(Sc3ccccc3C(=O)O)C2=O)cc1 (configuration not stated),59.8% (active)
24,CCOC(=O)N1CCN(c2ccc(Cl)c(Cl)c2)CC1,68.9% (active)
25,COC(=O)c1ccc(NC(=O)CN2C(=O)CNC2=O)cc1,30.4%
26,O=C1CC(c2ccccc2Cl)CC(O)=C1C=Nc1ccccc1 (configuration not stated),61.9% (active)

row,SMILES,inhibition
1,CSc1nc(C)cc(OCCO)n1,40.9%
2,Cc1ccc(C(=O)CCC(=O)O)cc1,26.7%
3,COC(=O)c1ccccc1NC(=O)CN1CCC(n2nnc3cc(F)ccc32)CC1,33.6%
4,CCOc1ccc(C(=O)Nc2ccc(-c3nc4ccccc4[nH]3)cc2)cc1[N+](=O)[O-],39.4%
5,CCCc1cc(C(=O)Nc2cccc(Cl)c2)no1,81.6% (active)
6,CCCCC(C(=O)NC1CCCC1)N(Cc1ccco1)C(=O)Cn1nnc(-c2ccc(F)cc2)n1 (configuration not stated),31.1%
7,COc1ccc(C(=O)/C=C/Nc2ccc([N+](=O)[O-])cc2C)c(OC)c1,28.5%
8,C=CCn1c(CNC(=O)c2cccs2)nnc1SCC(=O)Nc1ccc(C(=O)O)cc1,28.1%
9,O=C(CSCc1ccc(F)cc1)NCc1ccco1,47.5%
10,O=C(O)/C=C/C(=O)OC1CC2CCC1C2 (configuration not stated),23.1%
11,Cc1cc(Cl)c(OCCCn2ccnc2)c(Br)c1,64.8% (active)
12,Cc1cccc(NCc2nc3ccccc3n2C)c1,74% (active)
13,CN(C)c1nc(N)nc(CSc2nnnn2-c2ccc(C(=O)O)cc2)n1,18.2%
14,CCn1c(COc2ccccc2C)nnc1SCC(=O)N1CCN(c2ccccc2)CC1,40.5%
15,Clc1ccc2c(N/N=C/c3ccc(Br)cc3)ccnc2c1,55.6% (active)
16,Nc1ccc(C(=O)Nc2nc3ccccc3s2)cc1,75.4% (active)
17,Cn1c2c(c(=O)n(C)c1=O)C(NC(=O)C(C)(C)C)(C(F)(F)F)C(=O)N2 (configuration not stated),40.1%
18,CCc1cccc(C)c1NC(=S)NCCc1c(C)[nH]c2ccc(C)cc12,44.8%
19,CNc1ccc(/C=C/C(=O)c2ccc3c(c2)OCCO3)cc1[N+](=O)[O-],66.7% (active)
20,CC1=C(OC(=O)c2ccc(Br)cc2)C(C)(C)C(c2ccccc2)OC1=O (configuration not stated),22%
21,CC(C)c1nc(SCC(=O)Nc2ccc3c(c2)OCCO3)n[nH]1,24.2%
22,Cn1c(/C(C#N)=C/C2CC=CCC2)nc2ccccc21 (configuration not stated),45.5%
23,CCCNC(=O)c1cc2c3ccccc3n(C)c2s1,74.2% (active)
24,O=C(NCCCn1ccnc1)c1ccc(Br)o1,24.1%
25,COc1cc(S(=O)(=O)NCc2cccnc2)ccc1F,46.6%
26,O=C(c1ccc2c(Cl)c3c(nc2c1)CCCC3)N1CCN(c2ccc(F)cc2)CC1,61.5% (active)

row,SMILES,inhibition
1,Cc1ccc(NCC(=O)Nc2c(C)n(C)n(-c3ccccc3)c2=O)cc1S(=O)(=O)N(C)C,10.7%
2,CCOc1ccc(N=c2oc3cc(O)ccc3cc2C(=O)NCC2CCCO2)cc1 (configuration not stated),33%
3,O=C(/C=C/c1ccccc1)N1CCC(c2ccccc2)C1 (configuration not stated),62.6% (active)
4,COC1=C(Nc2ccccc2)C(=O)c2ccccc2C1=O,26.2%
5,COc1cc(Cc2cnc(N)nc2N)cc(OC)c1OC,14.2%
6,NC(=O)/C=C\C(=O)Nc1cccc(C(F)(F)F)c1,72.8% (active)
7,O=C(COC(=O)CCC1CCCCC1)Nc1ccc(OC(F)F)cc1,23.5%
8,O=C(Nc1ccc(-c2nc3ccccc3s2)cc1)C1=COCCO1,55.6% (active)
9,CC(C)CC(=O)N1CCN(S(=O)(=O)c2ccccc2)CC1,35.2%
10,O=C(c1ccco1)N1CCN(Cc2cn[nH]c2-c2cccc3ccccc23)CC1,26%
11,CCOc1ccc(C(=O)C(CN2CCOCC2)c2ccccc2)cc1 (configuration not stated),52.9% (active)
12,COC(=O)c1ccc(C(=O)OC)c(NC(=O)CN2CCN(c3ccccc3OC)CC2)c1,49.2%
13,COc1ccc(C(=O)/C=C/c2ccc(OC)c(CN3CCOCC3)c2)cc1,66% (active)
14,CCN1/C(=C\c2ccc3ccccc3[n+]2CC)Sc2cc(C)ccc21,100% (active)
15,CS(=O)(=O)N(Cc1ccccc1)c1ccc(C(=O)Nc2cccnc2)cc1,36%
16,O=C(Cn1c(=O)oc2ccccc21)Nc1ccc(Cl)cc1,33.4%
17,O=S(=O)(N1CCCCC1)N1CCN(c2ccc(F)cc2)CC1,45.9%
18,Cc1ccc(C(C)C)cc1OCCN1CCCC1,54.6% (active)
19,O=C(COC(=O)/C=C/c1cccs1)Nc1nc(-c2ccccc2)cs1,13.3%
20,COCCNC(=O)c1ccc(C)c(S(=O)(=O)Nc2ccc(C)cc2)c1,27.9%
21,Cc1cc(N2CCOCC2)n2ncc(-c3ccccc3)c2n1,71.5% (active)
22,O=C1C2C(C(=O)N1/N=C/c1ccc([N+](=O)[O-])o1)C1C=CC2C12CC2 (configuration not stated),38.2%
23,Fc1ccc(NC(=S)N2CCSC2c2cccs2)cc1 (configuration not stated),25.8%
24,Clc1ccc(CO/N=C2\CCCc3nonc32)c(Cl)c1,52.5% (active)
25,c1ccc2sc(Sc3ncnc4sccc34)nc2c1,44.6%
26,COc1ccc2c(c1)C1=NN(/C(C)=C/C(C)=O)C(c3ccc(F)cc3)C1CC2 (configuration not stated),45.9%

row,SMILES,inhibition
1,Cc1ccc2nc(N(CCCN(C)C)C(=O)c3sc4ccccc4c3Cl)sc2c1,31.8%
2,NS(=O)(=O)c1ccc(NC(=O)COC(=O)c2cn(-c3ccccc3)nc2-c2ccc(F)cc2)cc1,33.1%
3,Cc1ccc(Oc2ccccc2/C=N/O)cc1,51.9% (active)
4,Cc1ccc(Sc2nnc(Cc3ccccc3)c3ccccc23)cc1,48.1%
5,O=C(CCC1CCCCC1)N1CCN(Cc2ccc3c(c2)OCO3)CC1,67% (active)
6,CN(C=[N+](C)C)c1cccc2c1C(=O)c1ccccc1C2=O,42.7%
7,C=CCc1cccc(/C=N/c2nc3ccccc3n2CC)c1O,31.1%
8,Cn1nnc(NC(=O)/C=C/c2ccco2)n1,45.4%
9,CN(C)c1ccc(O)c2c1CC1CC3[C@@H](N(C)C)C(=O)C(C(N)=O)=C(O)[C@]3(O)C(=O)C1=C2O (some centres not stated),31.9%
10,CCCSc1nnc(C(C)C)n1N,26.2%
11,S=c1[nH]nc(-c2ccco2)n1/N=C/c1cccc(Cl)c1Cl,65.7% (active)
12,Cc1ccc(NC(=O)CN(C)C(=O)COc2cccc3cccnc23)cc1,21.4%
13,COc1ccc(C(=O)c2c(C(F)(F)F)oc3c2C(=O)c2ccccc2C3=O)cc1,20.5%
14,Cc1cc(C(=O)COC(=O)c2ccc[nH]c2=O)c(C)n1-c1ccc(F)cc1,52.3% (active)
15,CCc1oc2ccccc2c1C(=O)CCN1CCCCC1,66.5% (active)
16,O=C(NCCN1C(=O)S/C(=C\c2cccnc2)C1=O)c1cccc(OC(F)F)c1,45.1%
17,Cc1cccc(C)c1NC(=O)C(Cl)C(=O)c1ccccc1 (configuration not stated),2.6%
18,O=C(NC(CO)Cc1ccc([N+](=O)[O-])cc1)C(Cl)Cl (configuration not stated),34.8%
19,CCCSc1ccc2nc(-c3ccccc3)cn2c1,88.8% (active)
20,CC(C)NC(=O)/C(C#N)=C/c1cccc(NC(=O)c2ccccc2Cl)c1,63.5% (active)
21,COc1ccc(/C=C(/C(=O)c2cccs2)N2C=CC=CC2=C(C#N)C#N)cc1,51.5% (active)
22,COc1ccc(S(=O)(=O)N(CC(=O)N2CCOCC2)Cc2ccccc2)cc1C,40.5%
23,Cc1cccc(NC(=O)c2ccc(C3SCC(=O)N3CCc3ccccc3)cc2)c1C (configuration not stated),60.8% (active)
24,O=c1cc(CSc2ccc(Cl)cc2)[nH]c2[nH]n(-c3ccccc3)c(=O)c12,42.8%
